Screening results deposited in PubChem BioAssay by several laboratories.
Tat export inh = blocks Tat-dependent protein export in E. coli | 340,000 compounds, 0.036% hits | E. coli MC4100 TorA-mCherry Tat export, fluorescence | inhibition, % at 10 µM;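 active means mean replicate inhibition at least 50% and at least half of replicates individually reaching 50%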;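 further: exported cargo escapes ClpAP degradation while cytoplasmic cargo is degraded and loses fluorescence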
E coli growth-1 = inhibitors of Escherichia coli growth. OD600, 23 h; hits give low values. OD600 absorbance (test concentration not listed). 330,000 compounds, 0.21% hits. AID 1053175;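 active means OD600 absorbance below the run mean of sample wells minus 3.6 SD, in any replicate, cut at about 0.56 in these data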
AddAB inh = less growth of phage-infected E. coli with AddAB | E. coli expressing H. pylori AddAB, absorbance growth | inhibition, % at 11.9 µM | 330,000 compounds, 0.29% hits; in the data active means inhibition above about 12%
phage Ecoli inh = E. coli growth loss with phage present; growth absorbance; inhibition, % at 11.9 µM; 360,000 compounds, 0.26% hits; AID 651602; in the data active means inhibition above about 11%
E coli growth-2 = reduces bacterial viability in AddAB counter-screen; AID 449728; E. coli V3065 growth, OD600 absorbance, 18 h; inhibition, % at 11.9 µM; 330,000 compounds, 0.27% hits;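 active means inhibition above the campaign's mean inhibition across all tested compounds plus 3 SD, cut at about 9.9% in these data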;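 further: uninfected addAB+ strain grown without phage in ampicillin broth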
AddAB conf = growth loss of T4-infected E. coli expressing H. pylori AddAB, confirmed; inhibition, % at 11.9 µM; E. coli V3065 expressing H. pylori AddAB, T4 phage, OD; T4 phage with gene 2 nonsense mutations; shares compounds with AddAB inh; 880 compounds, 64% hits;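 active means mean inhibition above a set limit taken from the earlier primary screen, cut at about 13% in these data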;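 further: higher means less bacterial growth since AddAB block lets phage replicate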
RecBCD counter = AddAB counter-screen: growth loss of RecBCD+ E. coli infected with mutant T4 phage; AID 488955; E. coli V66 + mutant T4 phage, OD growth; 880 compounds, 73% hits; shares compounds with AddAB inh; inhibition, % at 11.9 µM;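 active means mean inhibition above the mean of solvent-only control wells plus 3 SD, cut at about 4% in these data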;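 further: optical density read after an 18 h incubation at 37 °C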
bact viab count = counter-screen for AddAB inhibitors: inhibitors of bacterial viability. shares compounds with AddAB inh. absorbance (AddAB counterscreen). inhibition, % at 11.9 µM. 880 compounds, 35% hits. AID 488956; in the data active means inhibition above about 25%
RecBCD conf = growth loss of phage-infected V66 E. coli, RecBCD confirmation screen. shares compounds with phage Ecoli inh. E. coli V66 + T4 2- phage, growth OD. inhibition, % at 11.9 µM. 890 compounds, 45% hits;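 active means mean inhibition over triplicates exceeding the hit threshold derived in the original primary screen, cut at about 11% in these data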
Ecoli viability = counter-screen for RecBCD inhibitors: inhibitors of bacterial viability; 890 compounds, 29% hits; inhibition, % at 11.9 µM; shares compounds with phage Ecoli inh; E. coli viability, absorbance (OD) growth; in the data active means inhibition above about 20%;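 further: E. coli strain V66 grown with compound alone and no phage infection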
AddAB counter = growth loss of phage-infected AddAB E. coli, RecBCD counter-screen. inhibition, % at 11.9 µM. 890 compounds, 45% hits. E. coli expressing H. pylori AddAB + T4 phage, OD growth; gene 2 mutant T4, recBCD-deleted host. shares compounds with phage Ecoli inh;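 active means mean inhibition above the solvent-only control wells' mean plus 3 SD, cut at about 22% in these data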;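 further: higher means less bacterial growth from phage killing when AddAB is blocked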
Hits are given with their value; – = inactive; · = no result given. Shown are actives, neighbours in structure and some others; about 0.5% of the full set was active somewhere.

SMILES | Tat export inh | E coli growth-1 | AddAB inh | phage Ecoli inh | E coli growth-2 | AddAB conf | RecBCD counter | bact viab count | RecBCD conf | Ecoli viability | AddAB counter
CCC=CC(=O)N1CC2(CC(c3cccc(NC(=O)CC)c3)=NO2)CC1C(N)=O (stereo not drawn) | · | – | · | · | · | · | · | · | · | · | ·
NC(=S)n1[nH]c(-c2ccc([N+](=O)[O-])cc2)c(N=Nc2cccc(Cl)c2)c1=O | – | – | · | – | · | · | · | · | · | · | ·
CCn1cc(C(=O)NCCCN(C)C)c(=O)c2cc(F)c(N3CCN(C)CC3)cc21 | – | 0.051 | 100 | 93 | 99 | 97 | 90 | 101 | 70 | 99 | 101
CC(NC(=O)c1nc[nH]c1C(=O)NCc1ccccc1)c1ccccc1 (stereo not drawn) | · | – | · | · | · | · | · | · | · | · | ·
O=C(Nc1cccnc1)c1ccc([N+](=O)[O-])o1 | – | 0.412 | 97.5 | 19.7 | 95.7 | 97.6 | 20.0 | 90.8 | 13.1 | – | 101.2
Cc1[nH]c(N=Nc2ccccc2)nc1N=Nc1ccccc1 | – | · | 14 | 12 | 16 | – | 8.2 | – | – | – | –
Cc1cccc(NC(=S)NNC(=O)c2ccc(O)cc2O)c1C | – | – | – | – | – | · | · | · | · | · | ·
O=C(NC(Cc1ccccc1)C(=O)O)C(=Cc1ccccc1)NC(=O)c1cccc(Br)c1 (stereo not drawn) | · | – | · | · | · | · | · | · | · | · | ·
N#Cc1nccnc1S(=O)(=O)c1cccs1 | · | 0.49 | 19 | 18 | 13 | 64 | 17 | – | 17 | – | 33
NC(Cc1cc(I)c(O)c(I)c1)C(=O)O (stereo not drawn) | · | – | · | · | · | · | · | · | · | · | ·
CCC(=O)NC(c1cccs1)c1cc(Cl)c2cccnc2c1O (stereo not drawn) | – | – | 23.2 | 26.3 | 26.5 | 24.8 | 21.7 | – | 14.1 | 20.6 | –
O=C(CNc1cccc([N+](=O)[O-])c1)N/N=C/c1ccc([N+](=O)[O-])o1 | – | · | 82 | 18 | 33 | 102 | 16 | 60 | 14 | – | 66
Cc1ccc(C(=O)N/N=C\c2ccc([N+](=O)[O-])o2)cn1 | – | · | 84 | 18 | 20 | 101 | 14 | 36 | – | – | 97
COc1cc(Cc2cnc(N)nc2N)cc(OC)c1OC | – | 0.064 | 99 | 101 | 100 | 98 | 100 | 100 | 101 | 102 | 101
O=C1CCC(=O)N(O)CCCCCNC(=O)CCC(=O)N(O)CCCCNC(=O)CCC(=O)N(O)CCCCCN1 | – | – | 31 | 22 | 28 | 26 | 23 | – | 16 | 20 | –
CCc1nnc(NS(=O)(=O)c2ccc(N3C(=O)c4ccccc4C3=O)cc2)s1 | – | – | – | – | – | · | · | · | · | · | ·
CN(C)c1ccc(/C=C/c2cccc[n+]2[O-])cc1 | – | · | – | – | – | · | · | · | · | · | ·
C[C@H]1c2cccc(O)c2C(=O)C2C(=O)C3(O)C(=O)C(C(N)=O)C(=O)[C@@H](N(C)C)[C@@H]3[C@@H](O)[C@@H]21 (stereo partly drawn) | 148 | · | 100 | 98 | 100 | 100 | 100 | 101 | 99 | 100 | 101
Nc1c(S(=O)(=O)c2cccc(Cl)c2)c2nc3ccccc3nc2n1/N=C/c1ccc(O)c(O)c1 | · | · | 15 | · | 13 | 13 | 13 | – | · | · | ·
Cc1cc(=O)[nH]c(NN=Cc2ccccn2)n1 | · | – | · | · | · | · | · | · | · | · | ·
CC(=O)CC1c2cc(C(F)(F)F)ccc2S(=O)(=O)N1C1CCCCC1 (stereo not drawn) | · | – | · | · | · | · | · | · | · | · | ·
CN1CCN(c2ccc(NC(=O)c3ccc([N+](=O)[O-])o3)cc2Cl)CC1 | – | 0.307 | 98.8 | 23.0 | 91.5 | 98.3 | 23.9 | 94.7 | 15.4 | 19.9 | 85.1
CCN1C(=O)C2C(c3ccc(C)cc3)N3C(=O)N(c4cccc(Cl)c4)C(=O)[C@@]3(Cc3ccccc3)C2C1=O (stereo partly drawn) | · | – | · | · | · | · | · | · | · | · | ·
CCOC(=O)C1C2COc3ccc(Br)cc3C2N2C(=O)CN(Cc3ccccc3)C(=O)[C@@]12C (stereo partly drawn) | · | – | · | · | · | · | · | · | · | · | ·
CCOc1ccc(NC(=S)NCc2nc3ccccc3[nH]2)cc1 | – | – | 20 | 20 | 16 | 32 | 19 | – | 17 | – | 29
SMILES | Tat export inh | E coli growth-1 | AddAB inh | phage Ecoli inh | E coli growth-2 | AddAB conf | RecBCD counter | bact viab count | RecBCD conf | Ecoli viability | AddAB counter
O=C(/C=C/c1cccs1)NC(=S)NNC(=O)c1ccccc1O | – | – | 26 | 21 | 22 | 19 | 22 | – | – | – | 23
COc1ccc(OCCCC(=O)ON=C(N)c2ccccc2C)cc1 | – | – | – | – | – | · | · | · | · | · | ·
COc1ccc2c(c1)C1C(CO2)C(c2ccccc2)[C@]2(C)C(=O)N(CC3CCCO3)CC(=O)N12 (stereo partly drawn) | · | – | · | · | · | · | · | · | · | · | ·
O=C1c2ccccc2C2=Nc3ccccc3SC(c3ccc(Cl)cc3)C12 (stereo not drawn) | – | – | 24.5 | 22.1 | 35.6 | 38.9 | 29.6 | 51.7 | 18.2 | – | 42.3
O=C(NN=Cc1sc2ccccc2c1O)c1ccccc1 | · | – | · | · | · | · | · | · | · | · | ·
CCCC(=O)NC(c1ccc(N(C)C)cc1)c1ccc2cccnc2c1O (stereo not drawn) | – | · | 31.1 | 26.0 | 28.0 | 25.2 | 22.4 | – | 17.3 | 23.6 | 29.4
O=C(Nc1ccc(Cl)c(Cl)c1)Nc1nccs1 | – | · | – | – | – | · | · | · | · | · | ·
O=C(N[C@H](CO)[C@H](O)c1ccc([N+](=O)[O-])cc1)C(Cl)Cl | – | 0.045 | 89 | 78 | 90 | 87 | 86 | 85 | 86 | 88 | 81
CCc1cn([C@H]2C[C@H](O)[C@@H](CO)O2)c(=O)[nH]c1=O | – | · | 19 | 12 | 14 | 38 | 11 | – | 14 | – | 23
O=C1OCC2CCCN2C(=O)C(CC(=O)N(CCO)Cc2ccccc2)CC=CCCC1Cc1ccc(F)cc1 (stereo not drawn) | · | – | · | · | · | · | · | · | · | · | ·
O=C(CCCNC(=O)C(=Cc1ccc(F)cc1)NC(=O)c1ccccc1)OCc1ccccc1 | · | – | · | · | · | · | · | · | · | · | ·
COc1ccc(OCC(O)CNC(=O)c2ccc(Br)cc2)cc1 (stereo not drawn) | – | – | – | – | – | · | · | · | · | · | ·
COc1ccc(C2=CC(=O)C[C@H](c3ccc(Cl)cc3)C2)cc1 | – | · | – | – | – | · | · | · | · | · | ·
C/C(N=Nc1nc2ccccc2s1)=N\Nc1ccccc1O | – | · | 15 | 33 | 11 | 32 | 34 | 31 | 24 | 27 | 39
CCCCC(=O)NNC(=S)NC(=O)c1ccc(C)cc1 | – | – | – | – | – | · | · | · | · | · | ·
